# Source: PubChem BioAssay
# Records with an inconclusive call do not appear. Calls of active or inactive are those of the source.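 How the source made its calls, unless noted: active means normalized viability below 100% at a tested concentration; inactive means the rest.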
# Columns and labels:
# [1] = growth inhibition of DIPG glioma cells, dose response, cell-based, SU-DIPG-XVII, MIPE5.0, CellTiter-Glo, qHTS (AID 1347060; cut-off not given, nearly all actives have AC50 up to about 26 µM;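 on AC50: cells exposed to compound for 48 hours before viability readout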); conditions: SU-DIPG-XVII viability, CellTiter-Glo ATP luminescence
# [2] = growth inhibition of DIPG glioma cells, dose response, cell-based, SU-DIPG-XIII, MIPE4.0, CellTiter-Glo, qHTS (AID 1347061; cut-off not given, nearly all actives have AC50 up to about 37 µM;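 further: cells exposed to compound for 48 hours before readout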); conditions: SU-DIPG-XIII viability, CellTiter-Glo ATP luminescence
# [3] = growth inhibition of DIPG glioma cells, dose response, cell-based, JHH-DIPG-1, MIPE4.0, CellTiter-Glo, qHTS (AID 1347062; cut-off not given, nearly all actives have AC50 up to about 27 µM;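 on AC50: cells exposed to compound for two days before readout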); conditions: JHH-DIPG-1 viability, CellTiter-Glo ATP luminescence
# [4] = growth inhibition of DIPG glioma cells, dose response, cell-based, SU-DIPG-IV, MIPE4.0, CellTiter-Glo, qHTS (AID 1347063; cut-off not given, nearly all actives have AC50 up to about 30 µM;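 further: compound exposure lasted 48 hours before the viability readout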); conditions: SU-DIPG-IV viability, CellTiter-Glo ATP luminescence
# [5] = growth inhibition of DIPG glioma cells, dose response, cell-based, SU-DIPG-XIII, MIPE5.0, CellTiter-Glo, qHTS (AID 1347064; cut-off not given, nearly all actives have AC50 up to about 23 µM;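 on AC50: cells exposed to compound for 48 hours before the viability read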); conditions: SU-DIPG-XIII viability, CellTiter-Glo ATP luminescence
# [6] = viability loss in pontine glioma line – cell-based, SU-DIPG-XXV, MIPE5.0, CellTiter-Glo, qHTS, dose response (AID 1347065; cut-off not given, nearly all actives have AC50 up to about 26 µM;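 further: cells exposed to compound for 48 hours before ATP readout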); conditions: CellTiter-Glo ATP luminescence
# [7] = SU-DIPG-VI glioma cell viability, MIPE4.0 library, CellTiter-Glo luminescence, qHTS (AID 1347066; cut-off not given, nearly all actives have AC50 up to about 30 µM;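 further: cells exposed to compound for 48 hours before readout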); conditions: CellTiter-Glo ATP luminescence
# [8] = JHH-DIPG-1 glioma cell viability, MIPE5.0 library, CellTiter-Glo luminescence, qHTS (AID 1347067; cut-off not given, nearly all actives have AC50 up to about 26 µM;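 further: cells exposed to compound for 48 hours before readout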); conditions: JHH-DIPG-1 glioma viability, CellTiter-Glo ATP luminescence
# [9] = sensitizers of A549 cells to miR-34 induction, primary screen, imaging, A549 dox-inducible miR-34, nuclei and caspase counts (AID 1347080;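 active means compounds whose cell count with miR-34 switched on is under 0.7 times the count with it off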); conditions: A549 miR-34 inducible, Hoechst nuclei count, 48 h
# [10] = survival rescue of mitochondrial mutant cells in low glucose, primary screen, MELAS cybrids, Rieske KO mouse fibroblasts, CellTiter-Glo (AID 1508586;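 active means mean z-score across replicates of 1.96 or higher in either the MELAS or the Rieske mutant cell line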;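 further: z relative to plate mean and SD of compound and empty wells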)
# [11] = SU-DIPG-XXV glioma cell viability, MIPE5.0 library, qHTS (AID 1347068; cut-off not given, nearly all actives have IC50 up to about 30 µM)
# [12] = modifiers of HSF1 nuclear foci, imaging, Selleck Cancer Library (AID 1347162; in the data active means plate-normalised HSF1 focus index below about 0.46); conditions: human cells, at 10 µM; SSMD: measured here: HSF1 foci SSMD mean; cell count: measured here: cell number; plate-normalised HSF1 focus index: stronger effect = lower value
# [13] = ovarian cancer cell viability with rucaparib, profiling panel, oncology-focused library, rucaparib conditional (AID 1508598); conditions: patient-derived ovarian cancer cells, CellTiter-Glo viability, 144 h, stronger effect = lower value
# [14] = LFS_MB_P medulloblastoma growth inhibition, cell-based, chromothripsis tumors, cisplatin or BGB combos (AID 1671449; in the data active means inhibition above about 80%;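 further: cells exposed for 96 hours; 0% = vehicle DMSO and 100% = killing by high DMSO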); conditions: LFS_MB_P medulloblastoma cells
# [15] = HDN33 neuroblastoma growth inhibition, cell-based, chromothripsis tumors, cisplatin or BGB combos (AID 1671450; in the data active means inhibition above about 80%;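 further: cells exposed to compound for four days; 0% = vehicle DMSO and 100% = cell killing by high DMSO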); conditions: HDN33 neuroblastoma cells, stronger effect = higher value
# [16] = ICB984 medulloblastoma cell growth inhibition, synergistic combos for chromothripsis tumors, cisplatin or BGB combos (AID 1671451; call rule not given here;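 further: cells exposed for 96 hours before readout; 0% = vehicle DMSO and 100% = killing by high DMSO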); conditions: ICB984 medulloblastoma cells, drug combinations, stronger effect = higher value
# [17] = HTB85 osteosarcoma cell growth inhibition, synergistic combos for chromothripsis tumors, BGB or cisplatin IC20 combos (AID 1671453; in the data active means inhibition above about 80%;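 further: cells exposed for 96 hours before readout; 0% = vehicle DMSO and 100% = high DMSO killing control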); conditions: HTB85 osteosarcoma cells, drug combinations, stronger effect = higher value
# [18] = MDA-MB-436 breast carcinoma cell growth inhibition, synergistic combos for chromothripsis tumors, BGB or cisplatin combos (AID 1671458; call rule not given here;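 further: cells exposed for 96 hours; 0% = vehicle DMSO and 100% = killing by high DMSO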); conditions: MDA-MB-436 breast carcinoma growth inhibition, drug combinations, stronger effect = higher value
# [19] = growth inhibition of BT084 medulloblastoma cells, cell-based, ICGC_MB145, cisplatin and BGB IC40 combos (AID 1671461; in the data active means inhibition above about 80%;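 further: cells exposed to drugs for 96 hours; 0% = vehicle DMSO and 100% = high DMSO full killing control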); conditions: drug combinations, stronger effect = higher value
# [20] = growth inhibition of RCMB18 medulloblastoma cells, cell-based, cisplatin and BGB IC40 combos (AID 1671462; in the data active means inhibition above about 80%;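 further: cells exposed to compound for four days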); conditions: stronger effect = higher value
compound,measurement,setting,value
CC(C)n1nc(-c2cc3cc(O)ccc3[nH]2)c2c(N)ncnc21,AC50,[1],2.63 µM (active)
same,AC50,[2],18.7 µM (active)
same,AC50,[3],9.35 µM (active)
same,AC50,[4],0.148 µM (active)
same,AC50,[5],1.66 µM (active)
same,AC50,[6],0.742 µM (active)
same,AC50,[7],20.9 µM (active)
same,AC50,[8],2.63 µM (active)
same,fold change,"[9]; stronger effect = lower value, cell number ratio, induced over uninduced",0.892 (inactive)
same,fold change,[9]; measured here: relative caspase fold change +Dox/-Dox,1.11
same,cell count,"[9]; measured here: total cells with miR-34 induction, stronger effect = lower value",1620
same,cell count,[9]; measured here: total cells without miR-34 induction,1820
same,z-score,"[10]; MELAS cybrid survival, CellTiter-Glo 48 h, stronger effect = higher value",5.6 (active)
same,z-score,"[10]; Rieske KO mouse fibroblast survival, CellTiter-Glo 72 h",-2.66
CCNC(=O)c1cc2c(-c3cc(OCCN4CCCC4)c(Cl)cc3Cl)nc(N)nc2s1,AC50,[1],1.02 µM (active)
same,AC50,[2],6.62 µM (active)
same,AC50,[3],0.935 µM (active)
same,AC50,[4],2.35 µM (active)
same,AC50,[5],2.29 µM (active)
same,AC50,[6],1.62 µM (active)
same,AC50,[8],1.82 µM (active)
Nc1ncnc2ccccc12,outcome,[1],inactive
same,outcome,[2],inactive
same,outcome,[3],inactive
same,outcome,[4],inactive
same,outcome,[5],inactive
same,outcome,[6],inactive
same,outcome,[8],inactive
same,outcome,[11],inactive
O=C(/C=C/c1cccc(S(=O)(=O)Nc2ccccc2)c1)NO,AC50,[1],2.09 µM (active)
same,AC50,[2],15.2 µM (active)
same,AC50,[3],7.62 µM (active)
same,AC50,[4],3.4 µM (active)
same,AC50,[5],0.661 µM (active)
same,AC50,[6],0.742 µM (active)
same,AC50,[7],3.82 µM (active)
same,AC50,[8],0.742 µM (active)
same,SSMD,[12],-3.23
same,cell count,[12],7740
same,plate-normalised HSF1 focus index,[12],0.885 (inactive)
same,viability,"[13]; at 0.000305 µM, OCI-C5x cells, with rucaparib 10 µM, 100% = cells with rucaparib alone",104% (inactive)
same,viability,"[13]; at 0.000305 µM, OCI-C5x cells, without rucaparib",114% (inactive)
same,viability,"[13]; at 0.000305 µM, OCI-P5x cells, with rucaparib 20 µM, 100% = cells with rucaparib alone",106% (inactive)
same,viability,"[13]; at 0.000305 µM, OCI-P5x cells, without rucaparib",94% (active)
same,viability,"[13]; at 0.00122 µM, OCI-C5x cells, with rucaparib 10 µM, 100% = cells with rucaparib alone",98.8% (active)
same,viability,"[13]; at 0.00122 µM, OCI-C5x cells, without rucaparib",117% (inactive)
same,viability,"[13]; at 0.00122 µM, OCI-P5x cells, with rucaparib 20 µM, 100% = cells with rucaparib alone",113% (inactive)
same,viability,"[13]; at 0.00122 µM, OCI-P5x cells, without rucaparib",100% (inactive)
same,viability,"[13]; at 0.00488 µM, OCI-C5x cells, with rucaparib 10 µM, 100% = cells with rucaparib alone",114% (inactive)
same,viability,"[13]; at 0.00488 µM, OCI-C5x cells, without rucaparib",117% (inactive)
same,viability,"[13]; at 0.00488 µM, OCI-P5x cells, with rucaparib 20 µM, 100% = cells with rucaparib alone",101% (inactive)
same,viability,"[13]; at 0.00488 µM, OCI-P5x cells, without rucaparib",95% (active)
same,viability,"[13]; at 0.0195 µM, OCI-C5x cells, with rucaparib 10 µM, 100% = cells with rucaparib alone",104% (inactive)
same,viability,"[13]; at 0.0195 µM, OCI-C5x cells, without rucaparib",119% (inactive)
same,viability,"[13]; at 0.0195 µM, OCI-P5x cells, with rucaparib 20 µM, 100% = cells with rucaparib alone",90.8% (active)
same,viability,"[13]; at 0.0195 µM, OCI-P5x cells, without rucaparib",88.4% (active)
same,viability,"[13]; at 0.0781 µM, OCI-C5x cells, with rucaparib 10 µM, 100% = cells with rucaparib alone",97.6% (active)
same,viability,"[13]; at 0.0781 µM, OCI-C5x cells, without rucaparib",112% (inactive)
same,viability,"[13]; at 0.0781 µM, OCI-P5x cells, with rucaparib 20 µM, 100% = cells with rucaparib alone",77.4% (active)
same,viability,"[13]; at 0.0781 µM, OCI-P5x cells, without rucaparib",75.3% (active)
same,viability,"[13]; at 0.313 µM, OCI-C5x cells, with rucaparib 10 µM, 100% = cells with rucaparib alone",77% (active)
same,viability,"[13]; at 0.313 µM, OCI-C5x cells, without rucaparib",75.9% (active)
same,viability,"[13]; at 0.313 µM, OCI-P5x cells, with rucaparib 20 µM, 100% = cells with rucaparib alone",43.7% (active)
same,viability,"[13]; at 0.313 µM, OCI-P5x cells, without rucaparib",63.5% (active)
same,viability,"[13]; at 1.25 µM, OCI-C5x cells, with rucaparib 10 µM, 100% = cells with rucaparib alone",12.7% (active)
same,viability,"[13]; at 1.25 µM, OCI-C5x cells, without rucaparib",12.1% (active)
same,viability,"[13]; at 1.25 µM, OCI-P5x cells, with rucaparib 20 µM, 100% = cells with rucaparib alone",17.8% (active)
same,viability,"[13]; at 1.25 µM, OCI-P5x cells, without rucaparib",35.8% (active)
same,viability,"[13]; at 5 µM, OCI-C5x cells, with rucaparib 10 µM, 100% = cells with rucaparib alone",5.06% (active)
same,viability,"[13]; at 5 µM, OCI-C5x cells, without rucaparib",5.35% (active)
same,viability,"[13]; at 5 µM, OCI-P5x cells, with rucaparib 20 µM, 100% = cells with rucaparib alone",2.89% (active)
same,viability,"[13]; at 5 µM, OCI-P5x cells, without rucaparib",3.18% (active)
same,inhibition,"[14]; at 0.5 µM, stronger effect = higher value",40.5% (inactive)
same,inhibition,"[14]; measured here: combination with BGB IC20, at 0.005 µM",-0.936%
same,inhibition,"[14]; measured here: combination with BGB IC40, at 0.005 µM",-11.3%
same,inhibition,"[14]; measured here: combination with BGB IC40, at 0.05 µM",-18.3%
same,inhibition,"[14]; measured here: combination with cisplatin, at 0.5 µM, stronger effect = higher value",101%
same,inhibition,"[14]; measured here: combination with cisplatin, at 5 µM, stronger effect = higher value",112%
same,inhibition,"[15]; BGB combo, at 5 µM",99.6%
same,inhibition,[15]; at 0.5 µM,28.3% (inactive)
same,inhibition,"[15]; cisplatin combo, at 5 µM",99.8%
same,inhibition,"[15]; measured here: with BGB IC20 combination, at 0.5 µM",17.9%
same,inhibition,"[15]; measured here: with cisplatin IC20 combination, at 0.5 µM",21.7%
same,inhibition,"[15]; single agent, at 5 µM",99.8%
same,inhibition,"[16]; BGB IC20 combo, at 0.005 µM",18.9%
same,inhibition,"[16]; BGB IC40 combo, at 0.005 µM",36.1%
same,inhibition,"[16]; BGB IC40 combo, at 0.05 µM",94.9%
same,inhibition,[16]; at 0.5 µM,-22.2% (inactive)
same,inhibition,"[16]; cisplatin combo, at 0.05 µM",94.8%
same,inhibition,"[16]; cisplatin combo, at 0.5 µM",-34.3%
same,inhibition,"[16]; cisplatin combo, at 5 µM",-34.9%
same,inhibition,"[16]; measured here: 5 uM single agent, at 5 µM",-35.3%
same,inhibition,[17]; at 0.5 µM,34.5% (inactive)
same,inhibition,"[17]; measured here: with BGB IC20, at 0.5 µM",8.9%
same,inhibition,"[17]; measured here: with BGB IC20, at 5 µM",99.2%
same,inhibition,"[17]; measured here: with cisplatin IC20, at 0.5 µM",49.8%
same,inhibition,"[17]; measured here: with cisplatin IC20, at 5 µM",99.8%
same,inhibition,"[17]; single agent, at 5 µM",99.7%
same,inhibition,[18]; at 0.5 µM,33.7% (inactive)
same,inhibition,"[18]; measured here: BGB combination, at 0.5 µM",25.2%
same,inhibition,"[18]; measured here: BGB combination, at 5 µM",62%
same,inhibition,"[18]; measured here: cisplatin combination, at 0.5 µM",26.3%
same,inhibition,"[18]; measured here: cisplatin combination, at 5 µM",66.1%
same,inhibition,[19]; at 0.5 µM,38.7% (inactive)
same,inhibition,"[19]; cisplatin combination, at 0.5 µM",58.9%
same,inhibition,"[19]; cisplatin combination, at 5 µM",102%
same,inhibition,"[19]; measured here: BGB IC40 combination 0.05 uM, at 0.05 µM",14.1%
same,inhibition,"[19]; single agent, at 5 µM",108%
same,inhibition,[20]; at 0.5 µM,32.4% (inactive)
same,inhibition,"[20]; cisplatin combo, at 5 µM",91.3%
same,inhibition,"[20]; measured here: BGB IC40 combination, at 0.05 µM",-15.7%
same,inhibition,"[20]; measured here: combination with cisplatin, at 0.5 µM",51.1%
same,inhibition,"[20]; single agent, at 5 µM",92.7%
